We go through ten compounds from PubChem BioAssay (NCI).

Test [1] in a line: NCI Yeast Anticancer Drug Screen. Data for the rad50 strain (AID 155).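 Note: 0% = growth of vehicle-only cultures of the same strain.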 The following applies: S. cerevisiae rad50 strain growth inhibition, stronger effect = higher value. The method, boiled down: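 Compounds were tested on a yeast strain with an engineered DNA damage repair alteration; the reported value is growth inhibition normalised to vehicle treatment.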
Test [2] is described as follows: NCI Yeast Anticancer Drug Screen. Data for the mec2-1 strain (AID 157). To be noted: S. cerevisiae mec2-1 strain, stronger effect = higher value. The method, boiled down: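 Strain: mec2-1 (DNA repair/cell cycle alteration). Compound exposure, then growth measured; inhibition expressed relative to vehicle.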
Test [3] in a line: NCI Yeast Anticancer Drug Screen. Data for the sgs1 mgt1 strain (AID 161).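 Note: 0% = growth of cultures given vehicle only.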 To be noted: S. cerevisiae sgs1 mgt1 strain, stronger effect = higher value. The method, boiled down:
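Genetically altered yeast, compound exposure, growth inhibition relative to vehicle.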

Test [4] is described as follows: NCI Yeast Anticancer Drug Screen. Data for the cln2 rad14 strain (AID 165).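 Note: 0% = growth equal to vehicle treated cultures.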 The following applies: S. cerevisiae cln2 rad14 strain, stronger effect = higher value. The method, boiled down: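 Compounds are applied to the cln2 rad14 yeast strain, and growth is then compared with that of vehicle-treated cultures to give inhibition.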
Test [5] is described as follows: NCI Yeast Anticancer Drug Screen. Data for the bub3 strain (AID 167). The following applies: S. cerevisiae bub3 mutant strain, stronger effect = higher value. The method, boiled down: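 Growth of a checkpoint-deficient yeast mutant is measured after compound exposure. Values represent inhibition relative to vehicle.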
A short description of test [6]: NCI Yeast Anticancer Drug Screen. Data for the mlh1 rad18 strain (AID 175). To be noted: S. cerevisiae mlh1 rad18 strain growth inhibition, stronger effect = higher value. The method, boiled down: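 Read-out is yeast growth inhibition, calculated against vehicle-only controls. The compound was applied to a strain engineered with DNA damage repair alterations.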
[7] abbreviates: at 5.0 µM (retest, dose inferred, filed as 0.5).
[8] abbreviates: at 50.0 µM (retest, dose inferred, filed as 5.0).

SMILES strings stand for the structures. This is part of a sample that, as a whole, favours compounds with a hit. Of some 79,000 tested, about 15% had one in any assay. A number with no mark means an inactive call. Active and inactive are the calls of the source. Cut-off read from the data, not from the text of the source: active = growth inhibition above about 70%; inactive = the rest.

For `Oc1ccc(C(c2ccccc2)(c2ccccc2)c2ccccc2)cc1O`, the growth inhibition in test [1] (setting [7]) was -8%; in test [1] (setting [8]) it was 99% (active); in test [1] (at 50.0 µM) it was 98.2% (active); in test [2] (setting [7]) it was -2%; in test [2] (setting [8]) it was 100% (active); in test [2] (at 50.0 µM), 98.7% (active). For the same compound, the growth inhibition in test [3] (setting [7]) is -4%; in test [3] (setting [8]), 99% (active); in test [3] (at 50.0 µM), 98.3% (active); in test [4] (setting [7]), 0%; in test [4] (setting [8]), 97% (active); in test [4] (at 50.0 µM), 97.4% (active). Moreover, the growth inhibition was -4% in test [5] (setting [7]); 99% (active) in test [5] (setting [8]); 98% (active) in test [5] (at 50.0 µM); 0% in test [6] (setting [7]); 99% (active) in test [6] (setting [8]); 98% (active) in test [6] (at 50.0 µM).
As to `CS/C(C#N)=C(\C#N)SC`, the growth inhibition in test [1] (setting [7]) was 10%; in test [1] (setting [8]), 78% (active); in test [1] (at 50.0 µM), 79.2% (active); in test [2] (setting [7]), 3%; in test [2] (setting [8]), 27%; in test [2] (at 50.0 µM), 16.3%. For the same compound, the growth inhibition in test [3] (setting [7]) was 2%; in test [3] (setting [8]), 23%; in test [3] (at 50.0 µM), 67.6%; in test [4] (setting [7]), 3%; in test [4] (setting [8]), 12%; in test [4] (at 50.0 µM), 23.6%. Also, the growth inhibition in test [5] (setting [7]) is 2%; in test [5] (setting [8]) it was 59%; in test [5] (at 50.0 µM), 53.1%; in test [6] (setting [7]), 7%; in test [6] (setting [8]), 35%; in test [6] (at 50.0 µM) it was 43.5%.
On to `O=C(C[N+]12CN3CN(CN(C3)C1)C2)c1ccc(Cl)cc1Cl`, for which the growth inhibition in test [1] (setting [7]) is -2%; in test [1] (setting [8]), -4%; in test [1] (at 50.0 µM) it was 99.3% (active); in test [2] (setting [7]) it was 9%; in test [2] (setting [8]), 5%; in test [2] (at 50.0 µM) it was 99.5% (active). For the same compound, the growth inhibition in test [3] (setting [7]) was -20%; in test [3] (setting [8]), -4%; in test [3] (at 50.0 µM) it was 99.4% (active); in test [4] (setting [7]) it was -1%; in test [4] (setting [8]), -6%; in test [4] (at 50.0 µM), 99.2% (active). The growth inhibition in test [5] (setting [7]) is 0%; in test [5] (setting [8]) it was -2%; in test [5] (at 50.0 µM), 99.3% (active); in test [6] (setting [7]) it was -12%; in test [6] (setting [8]), -26%; in test [6] (at 50.0 µM), 99.4% (active).
Regarding `NNc1ccccc1F`, the growth inhibition in test [1] (setting [7]) is -34%; in test [1] (setting [8]), 96% (active); in test [1] (at 50.0 µM) it was 99.2% (active); in test [2] (setting [7]), -32%; in test [2] (setting [8]) it was 97% (active); in test [2] (at 50.0 µM) it was 99.7% (active). For the same compound, the growth inhibition is -42% in test [3] (setting [7]); 92% (active) in test [3] (setting [8]); 97.8% (active) in test [3] (at 50.0 µM); -41% in test [4] (setting [7]); 65% in test [4] (setting [8]); 98% (active) in test [4] (at 50.0 µM). Besides, the growth inhibition is -45% in test [5] (setting [7]); 44% in test [5] (setting [8]); 99.2% (active) in test [5] (at 50.0 µM); -58% in test [6] (setting [7]); 95% (active) in test [6] (setting [8]); 98.9% (active) in test [6] (at 50.0 µM).
`CC(=O)OC1=C(CC(C)C)C(=O)c2ccccc2C1=O`: the growth inhibition was 7% in test [1] (setting [7]); 67% in test [1] (setting [8]); 69.2% in test [1] (at 50.0 µM); 8% in test [2] (setting [7]); 70% (active) in test [2] (setting [8]); 59.2% in test [2] (at 50.0 µM). In addition, the growth inhibition was 7% in test [3] (setting [7]); 88% (active) in test [3] (setting [8]); 78.6% (active) in test [3] (at 50.0 µM); 1% in test [4] (setting [7]); 55% in test [4] (setting [8]); 51% in test [4] (at 50.0 µM). The growth inhibition in test [5] (setting [7]) was 6%; in test [5] (setting [8]), 78% (active); in test [5] (at 50.0 µM), 56.6%; in test [6] (setting [7]), 20%; in test [6] (setting [8]) it was 85% (active); in test [6] (at 50.0 µM), 73.5% (active).
`COc1cc(C2c3cc4c(cc3OC(NNc3ccccc3)C2C)OCO4)cc(OC)c1O` (stereo not given): the growth inhibition in test [1] (setting [7]) is -5%; in test [1] (setting [8]) it was 97% (active); in test [1] (at 50.0 µM), 98.2% (active); in test [2] (setting [7]), -15%; in test [2] (setting [8]) it was 98% (active); in test [2] (at 50.0 µM) it was 98.7% (active). Besides, the growth inhibition in test [3] (setting [7]) was -13%; in test [3] (setting [8]), 99% (active); in test [3] (at 50.0 µM), 98.4% (active); in test [4] (setting [7]), -5%; in test [4] (setting [8]), 96% (active); in test [4] (at 50.0 µM) it was 98.6% (active). The growth inhibition in test [5] (setting [7]) was -7%; in test [5] (setting [8]) it was 97% (active); in test [5] (at 50.0 µM) it was 98.7% (active); in test [6] (setting [7]) it was -11%; in test [6] (setting [8]), 97% (active); in test [6] (at 50.0 µM), 98.3% (active).
As for `CCCCCC/C=C\C=O`, the growth inhibition is -1% in test [1] (setting [7]); 4% in test [1] (setting [8]); 67.7% in test [1] (at 50.0 µM); -6% in test [2] (setting [7]); 13% in test [2] (setting [8]); 37.1% in test [2] (at 50.0 µM). Further, the growth inhibition was 3% in test [3] (setting [7]); 17% in test [3] (setting [8]); 64% in test [3] (at 50.0 µM); -6% in test [4] (setting [7]); 12% in test [4] (setting [8]); 52% in test [4] (at 50.0 µM). The growth inhibition was -2% in test [5] (setting [7]); 6% in test [5] (setting [8]); 79.5% (active) in test [5] (at 50.0 µM); 0% in test [6] (setting [7]); 5% in test [6] (setting [8]); 51.4% in test [6] (at 50.0 µM).
`C=C1CC2(C[C@@H](c3ccccc3)O[C@@H](c3ccccc3)C2)OC1=O` (stereo not given in full): the growth inhibition in test [1] (setting [7]) is 20%; in test [1] (setting [8]) it was 97% (active); in test [1] (at 50.0 µM), 95% (active); in test [2] (setting [7]) it was 4%; in test [2] (setting [8]), 98% (active); in test [2] (at 50.0 µM), 94.6% (active). Also, the growth inhibition in test [3] (setting [7]) is 2%; in test [3] (setting [8]) it was 98% (active); in test [3] (at 50.0 µM), 94.5% (active); in test [4] (setting [7]), 35%; in test [4] (setting [8]), 97% (active); in test [4] (at 50.0 µM), 90.5% (active). For the same compound, the growth inhibition in test [5] (setting [7]) was 33%; in test [5] (setting [8]), 98% (active); in test [5] (at 50.0 µM), 95.2% (active); in test [6] (setting [7]) it was 15%; in test [6] (setting [8]), 98% (active); in test [6] (at 50.0 µM) it was 92.5% (active).
Take `N#CC(CC(=O)O)C(c1cccc2ccccc12)c1cccc2ccccc12` (stereo not given): the growth inhibition in test [1] (setting [7]) was 10%; in test [1] (setting [8]), 99% (active); in test [1] (at 50.0 µM), 99.1% (active); in test [2] (setting [7]) it was 17%; in test [2] (setting [8]) it was 99% (active); in test [2] (at 50.0 µM) it was 98.5% (active). For the same compound, the growth inhibition in test [3] (setting [7]) is 4%; in test [3] (setting [8]) it was 98% (active); in test [3] (at 50.0 µM), 98.8% (active); in test [4] (setting [7]), 4%; in test [4] (setting [8]) it was 99% (active); in test [4] (at 50.0 µM) it was 97.6% (active). The growth inhibition is 17% in test [5] (setting [7]); 99% (active) in test [5] (setting [8]); 98.5% (active) in test [5] (at 50.0 µM); 17% in test [6] (setting [7]); 99% (active) in test [6] (setting [8]); 99.2% (active) in test [6] (at 50.0 µM).
Regarding `CCCCCCC(C)S(=O)(=O)c1ccc(C)cc1` (stereo not given), the growth inhibition is 3% in test [1] (setting [7]); 63% in test [1] (setting [8]); 58.5% in test [1] (at 50.0 µM); 14% in test [2] (setting [7]); 83% (active) in test [2] (setting [8]); 84.7% (active) in test [2] (at 50.0 µM). The growth inhibition in test [3] (setting [7]) was 7%; in test [3] (setting [8]) it was 75% (active); in test [3] (at 50.0 µM), 59.7%; in test [4] (setting [7]), 5%; in test [4] (setting [8]) it was 13%; in test [4] (at 50.0 µM), 5.1%. Also, the growth inhibition in test [5] (setting [7]) was 0%; in test [5] (setting [8]), 50%; in test [5] (at 50.0 µM) it was 17.1%; in test [6] (setting [7]), -3%; in test [6] (setting [8]), 47%; in test [6] (at 50.0 µM), 51.2%.
